From PubChem BioAssay AID1476 (National Center for Advancing Translational Sciences (NCATS), 2009) come the findings set out here.

Molecules are shown by their SMILES. Values joined by “and” are separate entries in the source; they are usually repeats but may differ in a detail not shown here. Identical values can stand only once. Hit rate of the full screen: of about 200,000 compounds, about 4,500 (2.2%) were called active. Roughly 12% stayed inconclusive and do not appear here. This excerpt belongs to a sample that is enriched for actives. Some structures have more than one record in an assay (separate samples or runs), and their calls can disagree. A number with no mark means an inactive call. Calls follow the shape of the dose curve; as a rule, active = well fitted inhibition curve with a large enough effect; inconclusive = small, poorly fitted or top-dose-only effect, or effect the other way; inactive = flat fitted curve, though single readings scatter.
Potency is read from the fitted curve at half-maximal effect.

Cruzipain (Trypanosoma cruzi), sequence (P25779 123-467 limits assumed): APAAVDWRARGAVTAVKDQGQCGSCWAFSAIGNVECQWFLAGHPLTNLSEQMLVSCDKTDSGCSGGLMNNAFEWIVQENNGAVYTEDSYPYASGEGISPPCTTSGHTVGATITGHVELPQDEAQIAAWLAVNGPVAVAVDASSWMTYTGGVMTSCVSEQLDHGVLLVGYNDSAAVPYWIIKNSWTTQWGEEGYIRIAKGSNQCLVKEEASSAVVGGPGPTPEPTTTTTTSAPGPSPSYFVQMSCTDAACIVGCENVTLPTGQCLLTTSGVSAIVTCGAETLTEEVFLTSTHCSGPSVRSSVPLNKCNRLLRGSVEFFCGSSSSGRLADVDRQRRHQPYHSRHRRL

The assay concerns the target Cruzipain (Trypanosoma cruzi) (UniProt P25779). As to the kind of experiment: qHTS Assay for Promiscuous and Specific Inhibitors of Cruzain (without detergent). Also: nearly all actives have a fitted effect of over 40% in size. As to conditions: purified cruzain, Z-FR-AMC fluorescence, no detergent. The procedure:
Cruzain is a cysteine protease from the tropical parasite Trypanosoma cruzi. Dual qHTS experiment was performed against the NCGC compound collection in order to 1) identify novel inhibitors of the enzyme and 2) profile the compound collection for promiscuous inhibitors operating via colloidal aggregation (by performing detergent-free and detergent-containing comparison screens). Cruzain was assayed by the use of fluorogenic coumarin-based substrate Z-FR-AMC: proteolytic cleavage releases AMC, whose fluorescence is measured at 360 nm excitation and 450 nm emission. Purified cruzain was supplied by the labs of Prof. James McKerrow and Brian Shoichet, UC San Francisco.
This assay had 0.00005% Triton X-100 concentration. See also releated assay "qHTS Assay for Promiscuous and Specific Inhibitors of Cruzain (with detergent)" with 0.01% Triton X-100.
See following references for additional details:
Assay Provider: Shoichet, Brian; University of California, San Fancisco
Screening Center PI: Austin, C.P.
Screening Center: NIH Chemical Genomics Center [NCGC]
Buffer: 100 mM Sodium Acetate, pH 5.5, 5 mM DTT, Triton X-100 concentration: 0.01%.
Buffer in columns 3 and 4 as negative control (no enzyme).
Substrate solution: 2 uM final concentration of Z-FR-AMC (catalog number I-1160, Bachem) dispensed throughout the plate.
Enzyme: 1.5 nM Cruzain final concentration in columns 1, 2, 5-48. Column 1 is neutral (100% activity). Column 2 contained titration of covalent inhibitor K11777, starting concentration 1 mM, then 1:2 dilution in duplicate).
Three uL of enzyme or buffer were dispensed to 1536-well Greiner black solid bottom plates. Compounds and controls (23 nL) were transferred via Kalypsys PinTool. The plates were incubated for 15 min at room temperature, and then 1 uL of substrate solution was added to start the reaction. The plates were immediately transferred to and read 4 times every 30 seconds for 2 min on ViewLux High-throughput CCD imager (Perkin-Elmer) using 360 nm excitation and 450 nm emission fluorescence protocol. The fluorescence intensity difference between the third and the first time points (time lapse of 60 seconds) was used to compute reaction progress.
On to `NS(=O)(=O)c1ccc(CCNC(=O)CCCCCn2c(=O)[nH]c3ccccc3c2=O)cc1`, for which the max response, negative = inhibition is -15.6%.

In the case of `Cc1cc(C)n(-c2c(F)c(F)c(COC(=O)c3ccccc3)c(F)c2F)n1`, the max response, negative = inhibition was 2.62%.

Take `COc1ccc(Nc2nc(-c3ccccc3)cs2)cc1`: the max response, negative = inhibition is -15.9%.

In the case of `Cc1cc(F)ccc1NC1(c2ccccc2)C(=O)c2ccccc2C1=O`, the max response, negative = inhibition is -5.27%.

In the case of `O=C(N/N=C/c1cc([N+](=O)[O-])ccc1O)/C(=C\c1cccs1)NC(=O)c1ccccc1`, the Potency was 20 µM (active).

For the compound `CCc1ccc(NC(=O)CN2CCSc3ccc(S(=O)(=O)N4CCCC4)cc32)cc1`, the max response, negative = inhibition was -26.3%.

On to `Fc1ccc2nc(N3CCCCC3)sc2c1`, for which the max response, negative = inhibition was 2.08%.

Turning to `O=C1CC(NNc2ccccc2)C(=O)N1c1cccc(Cl)c1` (centres undefined), the max response, negative = inhibition was -28.1%.

In the case of `CCn1c(/C=N/NC(=O)c2ccc(OC)cc2)nc2ccccc21`, the max response, negative = inhibition is -22.8%.

On to `CCCc1cc(-c2nc(-c3ccc(C)cc3)cs2)ccn1`, for which the max response, negative = inhibition was 13.4%.

`CCOC(=O)c1[nH]c(C)c(CCC(=O)N2CCN(c3ccccc3)CC2)c1C`: the max response, negative = inhibition is 6.86%.

On to `O=C(CNC(=O)c1ccco1)OCC(=O)c1ccccc1`, for which the max response, negative = inhibition was -5.08%.

For the compound `O=C(COC(=O)c1cc(=O)[nH]c2ccccc12)Nc1nc(-c2cccc(Br)c2)cs1`, the Potency is 15.8 µM (active).

With `O=C(/C=C/c1ccccc1)c1ccccc1O`, the max response, negative = inhibition is 9.27% and -2.28%.

For `Cc1cccc(C(=O)Nc2ccc(-c3nc4ncccc4o3)cc2C)c1`, the max response, negative = inhibition was -6.61%.

On to `N#C/C(=C(/O)Cc1cccc2ccccc12)c1nc2ccccc2s1`, for which the Potency was 12.6 µM (active).

For `Nc1ncc(S(=O)(=O)Nc2ccc(OC(F)(F)F)cc2)cn1`, the max response, negative = inhibition was -3.7%.

Consider `CCCSc1ncc(Cl)c(C(=O)Nc2c(C(=O)Nc3ccccc3)oc3ccccc23)n1`, for which the max response, negative = inhibition is -6.15%.

Regarding `Cc1cc(C(=O)COC(=O)CNC(=O)c2ccc(F)cc2)c(C)n1Cc1ccco1`, the Potency was 15.8 µM (active).

As for `COc1ccc(NC(=O)CSc2nccn2Cc2ccc3c(c2)OCO3)cc1`, the max response, negative = inhibition was -5.6%.

Turning to `Cc1nc2nc(SCC(=O)NCc3ccco3)nn2c(C)c1Cc1ccccc1`, the max response, negative = inhibition was -3.94%.

On to `O=C(CSc1nc(Nc2ccc(F)c(F)c2)c2ccccc2n1)c1ccc(Cl)cc1`, for which the max response, negative = inhibition was -24.6%.

As for `CC(C)C(=O)Nc1cccc(C(=O)Nc2ccc3c(c2)OCO3)c1`, the max response, negative = inhibition is -8.97%.

For `Cn1c(=O)n(C)c2cc(C(=O)Nc3ccc4c(c3)OCO4)ccc21`, the max response, negative = inhibition is -14%.

With `COc1ccc(S(=O)(=O)N2CCN(c3ncnc4c(-c5ccccc5)nsc34)CC2)cc1`, the Potency is 20 µM (active).

Consider `Cc1[nH]c2ccccc2c1C(c1ccccc1)c1cccs1` (centres undefined), for which the max response, negative = inhibition was 3.04%.

As to `CCc1cccc(NC(=O)CN(c2ccc(C)c(C)c2)S(=O)(=O)c2ccsc2C(=O)OC)c1`, the max response, negative = inhibition was -9.83%.

As to `O=C(O)c1c(CNCc2cccc(F)c2)c2ccccc2n1Cc1ccccc1`, the max response, negative = inhibition is 0.0489%.

As for `CC(C)c1ccc2c(c1)c(SC(C)(C)C)c(CC(C)(C)C(=O)O)n2Cc1ccc(Cl)cc1`, the Potency was 7.94 µM (active) and the max response, negative = inhibition was 1.55%.

`C=CCN1C(=O)C(O)(CC(=O)c2ccc(Cl)cc2)c2ccccc21` (centres undefined): the Potency was 12.6 µM (active).

`O=C(COC(=O)CCc1c[nH]c(=O)[nH]1)Nc1ccccc1Cl`: the max response, negative = inhibition was -19.9%.

Turning to `COc1ccccc1-c1cc(C(=O)N2CCCCC2)no1`, the max response, negative = inhibition is -9.93%.

For `Cc1ccc(C(=O)Nc2nc(-c3ccccc3)ns2)cc1`, the max response, negative = inhibition is 5.68%.

Regarding `O=C(c1ccc(CN2CCOCC2)cc1)N1CCN(c2ccccc2F)CC1`, the max response, negative = inhibition was -4.12%.

On to `CCCSc1ncc(Cl)c(C(=O)Nc2sc3c(c2C(=O)NCCOC)CCCC3)n1`, for which the max response, negative = inhibition was -6.84%.

For `CSc1nc(-c2ccccc2Cl)nc2c1Cc1c(CO)cnc(C)c1O2`, the max response, negative = inhibition is -8.02%.

Consider `CN(Cc1ccccc1)c1ccc(-c2nc(-c3ccccc3)no2)cc1[N+](=O)[O-]`, for which the max response, negative = inhibition is -0.924%.

Turning to `Cc1ccc2c(c1)c1c(c(=O)n(-c3ccccc3)c(=O)n1CC(=O)c1ccc(Cl)cc1)n2C`, the max response, negative = inhibition is 12.5%.

For `O=C(Cn1ncc2c3ccccc3n(Cc3ccccc3)c2c1=O)NCc1ccccn1`, the max response, negative = inhibition is 20.3%.

With `Cc1nnc(NC(=O)CSc2nc3c([nH]c4ccccc43)c(=O)n2-c2cccc(Cl)c2)s1`, the max response, negative = inhibition is 2.35%.

With `Clc1ccccc1CSc1nnc(-c2ccco2)c(-c2ccco2)n1`, the Potency is 15.8 µM (active).

As for `Cc1ccc(C)c(N2CCN(S(=O)(=O)c3ccc4c(c3)C(C(C)C)C(=O)N4)CC2)c1` (centres undefined), the max response, negative = inhibition was -9.68%.

As to `CCc1nnc(NC(=O)c2cccs2)s1`, the max response, negative = inhibition is -8.43%.
